From PubChem
The full list was thinned out, with hits kept by preference.
TTR transcr act – increases transthyretin transcription | SH-SY5Y TTR promoter Gaussia luciferase, luminescence; 100% = recombinant luciferase protein wells | activation, % at 16.7 µM | 1.3% of 92,000 active;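 active = activation above the mean of all tested compounds plus 3 SD, cut at about 9.5% in these data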;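 also: cells exposed to compounds for one day before reading; 0% = median of all test compound wells on the plate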
TTR inh HuH7 – decreases TTR transcription in HuH7 cells in activator counter-screen | shares compounds with TTR transcr act | inhibition, % at 16.7 µM | HuH7 TTR promoter-Gaussia luciferase reporter, luminescence | 4% of 1,100 active | AID 1117279;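 active = average inhibition above the solvent-only control wells' mean plus 3 SD, cut at about 15% in these data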;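 also: 0% = cells with DMSO only and 100% = cells with inhibitor control FD; inhibitors lower well luminescence so higher value means more inhibition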
TTR up confirm – confirmation of human transthyretin transcription activators. activation, % at 16.7 µM. shares compounds with TTR transcr act. 1,100 tested, under 10 active. AID 1117280. SHSY5Y TTR promoter Gaussia luciferase, luminescence; 100% = purified Lucia enzyme wells, no cells;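 active = mean activation above a set limit taken from the earlier primary screen, cut at about 11% in these data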;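 also: 0% = DMSO-treated cells and 100% = recombinant Lucia luciferase without cells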
* marks the source's active call; other numbers are inactive results.

SMILES | TTR transcr act | others
Cc1nc2cc(NC(=O)CCS(=O)(=O)c3ccccc3)ccc2s1 | -1.4
CCCS(=O)(=O)c1nc(S(=O)(=O)c2ccc(C)cc2)c(N2CC(C)OC(C)C2)s1 (stereo not given) | 1.0
O=C(Nc1ccc2c(c1)OCO2)c1ccc(Br)o1 | -2.2
Cc1[nH]c2ccccc2c1C(=O)CN1CCCC1 | -0.1
Cc1ccc([N+](=O)[O-])cc1NC(=O)CNC1CCCCC1 | 17.4* | TTR inh HuH7=-8.0;TTR up confirm=-0.4
Cn1nccc1C(=O)Nc1nnc(C2CC2)s1 | -1.0
C=CCn1c(-c2ccccc2)nc(=S)c2c1CCCC2 | 11.1* | TTR inh HuH7=2.9;TTR up confirm=-0.4
CCCN1Cc2cccc(C(=O)N3CCN(c4ccc(F)cc4)CC3)c2C1=O | -1.5
CCCCNC(=O)Cn1cnc2c(cnn2-c2ccc(C)c(C)c2)c1=O | 2.4
CCOC(=O)c1ccc(NC(=S)NCCc2ccc(OC)c(OC)c2)cc1 | -1.1
Cc1nnc(SCc2nc3ccccc3[nH]2)s1 | 5.0
CC(C)Cn1cnc2c1c(=O)n(CC(=O)N(C)C)c(=O)n2Cc1ccccc1 | -0.1
CCOC(=O)Nc1sc(NS(=O)(=O)c2ccccc2)nc1C | 10.5* | TTR inh HuH7=-18.7;TTR up confirm=2.5
O=C(c1c[nH]c(C(=O)N2CCN(c3ccccc3F)CC2)c1)c1cccc(Cl)c1Cl | -2.5
COC(=O)c1cc(NC(=O)c2cc(-c3ccc(C(F)(F)F)cc3)oc2C(F)(F)F)ccc1N1CCOCC1 | -1.2
C[C@H]1CN=C(N(C)C)N1CCC1CCCC1 | -1.7
Cc1ccc(S(=O)(=O)c2nc(-c3ccco3)oc2SCC(N)=O)cc1 | -0.1
Cc1cc(-c2cc(-c3ccc(Cl)cc3)on2)nc(NC2CCCC2)n1 | 9.8* | TTR inh HuH7=-2.8;TTR up confirm=0.6
COc1ccc(C(=O)C2CCCN(C(=O)c3ccccc3C(C)=O)C2)cc1F (stereo not given) | -0.8
COC(C(=O)Nc1ccccc1F)c1ccccc1 (stereo not given) | 14.6* | TTR inh HuH7=-6.7;TTR up confirm=-0.2
CCC(CC)C(=O)OCC(=O)Nc1cccc([N+](=O)[O-])c1 | 2.4
COCCNC(=O)c1c(N)[nH]c(C(=O)c2ccc(Br)cc2)c1-c1c(OC)ccc2ccccc12 | -0.3
Cc1ccccc1CCN(CC(=O)NCc1ccc(F)cc1)C(=O)c1csnn1 | -0.1
CCCCOCCCNC(=O)C[C@H]1C[C@@]2(C(=O)OC)C(=C[C@H](C3CCCC3)O[C@@H]2C)N(Cc2cccc3ccccc23)C1=O | -1.1
CCn1c(Cc2ccccc2)n[nH]c1=S | -0.3
SMILES | TTR transcr act | others
O=C(c1cc(-c2cccnc2)nc2ccccc12)N1CCN(S(=O)(=O)c2ccc(Cl)s2)CC1 | -1.0
CCCCCCNC(=O)c1c(N)[nH]c(C(=O)c2ccccc2)c1-c1ccc(O)cc1 | -2.7
COC(=O)[C@]12C[C@H](CC(=O)N3CCCC3)C(=O)N(Cc3ccccc3)C1=C[C@H](COCc1ccccc1)O[C@@H]2C | -0.2
CCCCC(Sc1nc(N)c(NC(=O)c2ccc(OCC)cc2)c(=O)[nH]1)C(=O)O (stereo not given) | 1.1
Cc1ccc(-c2nnc(NC(=O)COc3ccc(F)cc3Cl)o2)cc1C | -0.9
O=C(OCc1ccccc1F)c1cc2ccccc2cc1O | 10.7* | TTR inh HuH7=-3.6;TTR up confirm=0.9
COc1ccccc1CCCNC(=O)C1CCC(=O)N(CCc2cccc(F)c2)C1 (stereo not given) | -0.5
Cc1cccc(OCC(=O)NNS(=O)(=O)c2ccccc2F)c1 | 15.5* | TTR inh HuH7=-3.5;TTR up confirm=1.8
CCCCCn1nnnc1C1(C)CCCC(=O)N1Cc1ccco1 (stereo not given) | 1.4
COc1ccc(N(C(=O)c2ccco2)C(C(=O)NC2CCCC2)c2ccc(N(C)C)cc2)cc1OC (stereo not given) | 17.3* | TTR inh HuH7=-22.5;TTR up confirm=1.5
O=C1C(NC(=O)N2c3ccccc3C=Cc3ccccc32)CCCCN1Cc1ccc(Cl)cc1 (stereo not given) | -1.1
O=C1CCC[C@H]2C[C@H](NCc3cccc(F)c3)CC[C@]23CCCN13 | 0.3
CCOC(=O)c1cccc(NC(=O)CCc2nc(-c3ccccc3F)no2)c1 | 5.0
CCCCn1c(SCC(=O)Nc2oc(C)c3c(C)n[nH]c(=O)c23)nc2cc(S(N)(=O)=O)ccc21 | 0.9
N/C(=N\OC(=O)c1ccc(F)cc1)c1ccccc1 | -0.4
O=C(OCc1cn(Cc2ccccc2C(F)(F)F)nn1)N1CCOCC1 | 2.8
